Assay results reported in the supplement of paper PMC8728848.
Only a selection was taken, and the strongest signals are over-represented in it overall.

Columns and labels:
Assay in all cases: glycan array binding signal (z-score within array); higher = stronger binding
Conditions in all cases: glycan notation: IUPAC condensed, linker removed
[1] = target: Fuc(a1-2)Gal(b1-4)GlcNAc(b1-3)Gal(b1-4)GlcNAc(b1-2)Man(a1-3)[Fuc(a1-2)Gal(b1-4)GlcNAc(b1-3)Gal(b1-4)GlcNAc(b1-2)Man(a1-6)]Man(b1-4)GlcNAc(b1-4)GlcNAc
Procedure, shortened: (§1)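 Negative Z-scores can be read as non-binding. The Z-score is calculated within each array and then averaged across arrays of one protein sequence at different concentrations or buffers and across linkers. Arrays, 3228 in all, were curated from the Consortium for Functional Glycomics database and kept only where the protein sequence was available.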

[2] = target: Fuc(a1-2)Gal3S(b1-4)GlcNAc
Procedure, shortened: as §1

[3] = target: Fuc(a1-2)Gal6S(b1-3)GlcNAc6S
Procedure, shortened: as §1

[4] = target: Fuc(a1-2)[GalNAc(a1-3)]Gal(b1-3)GlcNAc(b1-6)GalNAc
Procedure, shortened: as §1

[5] = target: Fuc(a1-3)[Gal(b1-4)]GlcNAc(b1-6)[Gal(b1-3)GlcNAc(b1-3)]Gal(b1-4)Glc
Procedure, shortened: as §1

[6] = target: Fuc(a1-3)[Gal(b1-4)]GlcNAc6S
Procedure, shortened: as §1

[7] = target: Gal(a1-3)Gal(b1-3)GlcNAc(b1-6)GalNAc
Procedure, shortened: as §1

[8] = target: Gal(a1-3)Gal(b1-4)GlcNAc(b1-3)GalNAc
Procedure, shortened: as §1

[9] = target: Gal(b1-3)GlcNAc(b1-2)Man
Procedure, shortened: as §1

[10] = target: Gal(b1-3)GlcNAc(b1-6)Gal(b1-4)GlcNAc
Procedure, shortened: as §1

[11] = target: Gal(b1-3)GlcNAc6S
Procedure, shortened: as §1

[12] = target: Gal(b1-3)[Neu5Ac(a2-6)]GalNAc
Procedure, shortened: as §1

[13] = target: Gal(b1-4)Glc6S
Procedure, shortened: as §1

[14] = target: Gal(b1-4)GlcNAc(b1-2)Man
Procedure, shortened: as §1

[15] = target: Gal(b1-4)GlcNAc(b1-2)[Gal(b1-4)GlcNAc(b1-6)]Man(a1-6)[GlcNAc(b1-4)][Gal(b1-4)GlcNAc(b1-2)Man(a1-3)]Man(b1-4)GlcNAc(b1-4)GlcNAc
Procedure, shortened: as §1

[16] = target: Gal(b1-4)GlcNAc(b1-3)Gal(b1-3)GalNAc
Procedure, shortened: as §1

[17] = target: Gal(b1-4)GlcNAc(b1-3)Gal(b1-4)GlcNAc(b1-3)Gal(b1-4)GlcNAc(b1-3)Gal(b1-4)GlcNAc(b1-2)Man(a1-3)[Gal(b1-4)GlcNAc(b1-3)Gal(b1-4)GlcNAc(b1-3)Gal(b1-4)GlcNAc(b1-3)Gal(b1-4)GlcNAc(b1-2)Man(a1-6)]Man(b1-4)GlcNAc(b1-4)[Fuc(a1-6)]GlcNAc
Procedure, shortened: as §1

[18] = target: Gal3S(b1-4)[Fuc(a1-3)]Glc6S
Procedure, shortened: as §1

[19] = target: Gal3S(b1-4)[Fuc(a1-3)]GlcNAc6S
Procedure, shortened: as §1

[20] = target: Gal4S6S(b1-4)GlcNAc
Procedure, shortened: as §1

[21] = target: Gal6S(b1-3)GlcNAc6S
Procedure, shortened: as §1

[22] = target: GalNAc3S(b1-4)[Fuc(a1-3)]GlcNAc
Procedure, shortened: as §1

[23] = target: GalNAc4S6S(b1-4)GlcNAc
Procedure, shortened: as §1

[24] = target: Glc(a1-4)Glc
Procedure, shortened: as §1

[25] = target: Glc(b1-6)Glc
Procedure, shortened: as §1

[26] = target: GlcA(b1-3)Gal
Procedure, shortened: as §1

[27] = target: GlcNAc(a1-4)Gal(b1-4)GalNAc
Procedure, shortened: as §1

[28] = target: GlcNAc6S(b1-3)Gal(b1-4)GlcNAc
Procedure, shortened: as §1

[29] = target: Kdn(a2-6)Gal(b1-4)GlcNAc
Procedure, shortened: as §1

[30] = target: Man(a1-2)Man(a1-2)Man(a1-6)[Man(a1-3)]Man
Procedure, shortened: as §1

[31] = target: Man(a1-2)Man(a1-3)[Man(a1-2)Man(a1-6)]Man(a1-6)[Man(a1-2)Man(a1-2)Man(a1-3)]Man
Procedure, shortened: as §1

[32] = target: Man(a1-2)Man(a1-6)[Man(a1-3)]Man(a1-6)[Man(a1-2)Man(a1-2)Man(a1-3)]Man(b1-4)GlcNAc(b1-4)GlcNAc
Procedure, shortened: as §1

[33] = target: Man(a1-3)[Man(a1-6)]Man(a1-6)[Man(a1-3)]Man(b1-4)GlcNAc(b1-4)GlcNAc
Procedure, shortened: as §1

[34] = target: Man(a1-3)[Man(a1-6)]Man(b1-4)GlcNAc(b1-4)GlcNAc
Procedure, shortened: as §1

[35] = target: Neu5Ac(a2-3)Gal(b1-3)GlcNAc(b1-2)Man
Procedure, shortened: as §1

[36] = target: Neu5Ac(a2-3)Gal(b1-3)[GlcNAc(b1-6)]GalNAc
Procedure, shortened: as §1

[37] = target: Neu5Ac(a2-3)Gal(b1-3)]Neu5Ac(a2-3)Gal(b1-4)]GlcNAc
Procedure, shortened: as §1

[38] = target: Neu5Ac(a2-3)Gal(b1-4)GlcNAc(b1-3)Gal(b1-4)GlcNAc(b1-3)Gal(b1-4)GlcNAc
Procedure, shortened: as §1

[39] = target: Neu5Ac(a2-3)Gal(b1-4)GlcNAc(b1-6)GalNAc
Procedure, shortened: as §1

[40] = target: Neu5Ac(a2-3)GalNAc
Procedure, shortened: as §1

[41] = target: Neu5Ac(a2-6)Gal(b1-4)GlcNAc(b1-2)Man(a1-6)[Man(a1-3)]Man(b1-4)GlcNAc(b1-4)GlcNAc
Procedure, shortened: as §1

[42] = target: Neu5Ac(a2-6)Gal(b1-4)GlcNAc(b1-3)Gal(b1-3)GlcNAc
Procedure, shortened: as §1

[43] = target: Neu5Ac(a2-6)Gal(b1-4)GlcNAc(b1-3)Gal(b1-4)GlcNAc(b1-3)Gal(b1-4)GlcNAc
Procedure, shortened: as §1

[44] = target: Neu5Ac(a2-6)Gal(b1-4)GlcNAc(b1-3)Gal(b1-4)GlcNAc(b1-3)GalNAc
Procedure, shortened: as §1

[45] = target: Neu5Ac(a2-6)Gal(b1-4)GlcNAc(b1-3)GalNAc
Procedure, shortened: as §1

[46] = target: Neu5Ac(a2-6)Gal(b1-4)GlcNAc(b1-6)[Gal(b1-3)GlcNAc(b1-3)]Gal(b1-4)Glc
Procedure, shortened: as §1

[47] = target: Neu5Ac(a2-6)GalNAc(b1-4)GlcNAc
Procedure, shortened: as §1

[48] = target: Neu5Ac(a2-8)Neu5Ac(a2-3)Gal(b1-3)GalNAc(b1-4)[Neu5Ac(a2-3)]Gal(b1-4)Glc
Procedure, shortened: as §1

[49] = target: Neu5Ac(a2-8)Neu5Ac(a2-3)[GalNAc(b1-4)]Gal(b1-4)Glc
Procedure, shortened: as §1

[50] = target: Neu5Ac(a2-8)Neu5Ac(a2-8)Neu5Ac
Procedure, shortened: as §1

[51] = target: Neu5Gc(a2-6)GalNAc
Procedure, shortened: as §1

B1: PhypaEULS3 (Physcomitrella patens) (protein)
chain: MLPVRLHCKADPNFNLAAVPGQGPVMVPFSPNDDFQVWYKDVTMSTRVKDETGSSAFSLINKATGQALRHAPEDLAQCLLADYDSNALDQTVLWTMSEDMGQGYCCIRLASQITRNLDVFRGDKKSGGVKEGSPVITFAWKKQDNQIWKMITAILEQKLISEEDLNSAVDHHHHHH
For B1, the “glycan array binding signal (z-score)” value [1] was 0.946, the “glycan array binding signal (z-score)” value [2] was -0.262 and the “glycan array binding signal (z-score)” value [3] was 3.08. For the same binder, the “glycan array binding signal (z-score)” value [4] was 0.713, the “glycan array binding signal (z-score)” value [5] was 2.22 and the “glycan array binding signal (z-score)” value [6] was -0.239. The “glycan array binding signal (z-score)” value [7] was 0.611, the “glycan array binding signal (z-score)” value [8] was 3.21 and the “glycan array binding signal (z-score)” value [9] was 0.702. The “glycan array binding signal (z-score)” value [10] was 1.01, the “glycan array binding signal (z-score)” value [11] was 1.42 and the “glycan array binding signal (z-score)” value [12] was -0.203. For the same binder, the “glycan array binding signal (z-score)” value [13] was 0.095, the “glycan array binding signal (z-score)” value [14] was 1.11 and the “glycan array binding signal (z-score)” value [15] was -0.969. For the same binder, the “glycan array binding signal (z-score)” value [16] was 2.27, the “glycan array binding signal (z-score)” value [17] was -0.557 and the “glycan array binding signal (z-score)” value [18] was 0.258. For the same binder, the “glycan array binding signal (z-score)” value [19] was 2.66, the “glycan array binding signal (z-score)” value [20] was -0.245 and the “glycan array binding signal (z-score)” value [21] was 4.14. For the same binder, the “glycan array binding signal (z-score)” value [22] was -0.804, the “glycan array binding signal (z-score)” value [23] was 2.6 and the “glycan array binding signal (z-score)” value [24] was -0.811. For the same binder, the “glycan array binding signal (z-score)” value [25] was -1.38, the “glycan array binding signal (z-score)” value [26] was -1.49 and the “glycan array binding signal (z-score)” value [27] was -1.15. For the same binder, the “glycan array binding signal (z-score)” value [28] was 1.26, the “glycan array binding signal (z-score)” value [29] was 0.671 and the “glycan array binding signal (z-score)” value [30] was 0.733. For the same binder, the “glycan array binding signal (z-score)” value [31] was -0.367, the “glycan array binding signal (z-score)” value [32] was 2.25 and the “glycan array binding signal (z-score)” value [33] was -0.185. The “glycan array binding signal (z-score)” value [34] was 0.192, the “glycan array binding signal (z-score)” value [35] was -0.422 and the “glycan array binding signal (z-score)” value [36] was 3.83. For the same binder, the “glycan array binding signal (z-score)” value [37] was 0.062, the “glycan array binding signal (z-score)” value [38] was 0.343 and the “glycan array binding signal (z-score)” value [39] was 2.29. The “glycan array binding signal (z-score)” value [40] was -0.098, the “glycan array binding signal (z-score)” value [41] was -0.347 and the “glycan array binding signal (z-score)” value [42] was 0.4. For the same binder, the “glycan array binding signal (z-score)” value [43] was 0.398, the “glycan array binding signal (z-score)” value [44] was 0.528 and the “glycan array binding signal (z-score)” value [45] was 0.678. The “glycan array binding signal (z-score)” value [46] was 0.339, the “glycan array binding signal (z-score)” value [47] was 0.235 and the “glycan array binding signal (z-score)” value [48] was -0.561. The “glycan array binding signal (z-score)” value [49] was -0.005, the “glycan array binding signal (z-score)” value [50] was -0.561 and the “glycan array binding signal (z-score)” value [51] was 2.46.
